Measurements published in PubChem BioAssay (NCI).
About 79,000 compounds went through this panel and 15% of them were active in at least one assay; those are over-represented in the sample as a whole. Activity calls are given as the source filed them. Rule as the data show it: active = growth inhibition above about 70%; inactive = the rest.

Key:
[1] = NCI Yeast Anticancer Drug Screen. Data for the rad52 strain (AID 147);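 also: 0% = growth of vehicle-treated control cultures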; settings: S. cerevisiae rad52 mutant growth inhibition, hits give high values
How it was run: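 Here a repair-compromised yeast strain receives each compound; its growth is then quantified and normalised to vehicle-only controls.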

[2] = NCI Yeast Anticancer Drug Screen. Data for the wt1 strain (AID 149);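 also: 0% = growth of vehicle-treated wt1 cultures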; settings: S. cerevisiae wt1 strain (SPY 50644) growth inhibition, hits give high values
How it was run: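 Readout: yeast growth inhibition, normalised to vehicle controls, in the wt1 strain exposed to test compounds.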

[3] = NCI Yeast Anticancer Drug Screen. Data for the rad50EPP+ strain (AID 151);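 also: 0% = growth of vehicle-treated control cultures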; settings: S. cerevisiae rad50 mutant strain, hits give high values
How it was run: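 Read-out is yeast growth inhibition relative to vehicle; cells used were the rad50EPP+ strain.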

[4] = NCI Yeast Anticancer Drug Screen. Data for the mgt1 strain (AID 153); settings: S. cerevisiae mgt1 mutant growth inhibition, hits give high values
How it was run: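 Measured: inhibition of mgt1 yeast growth by compound, normalized to vehicle-treated cultures.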

[5] = NCI Yeast Anticancer Drug Screen. Data for the rad50 strain (AID 155);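 also: 0% = growth of vehicle-only cultures of the same strain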; settings: S. cerevisiae rad50 strain growth inhibition, hits give high values
How it was run: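 Compounds were tested on a yeast strain with an engineered DNA damage repair alteration; the reported value is growth inhibition normalised to vehicle treatment.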

[6] = NCI Yeast Anticancer Drug Screen. Data for the mec2-1 strain (AID 157); settings: S. cerevisiae mec2-1 strain, hits give high values
How it was run: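 Using mec2-1 yeast: add compound, measure growth, express inhibition versus vehicle-treated cultures.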

[7] = NCI Yeast Anticancer Drug Screen. Data for the rad14 strain (AID 159);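 also: 0% = growth of vehicle-treated control cultures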; settings: S. cerevisiae rad14 strain growth inhibition, hits give high values
How it was run: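 Compound-treated yeast with a defined DNA-repair lesion; growth inhibition normalised to vehicle-treated cultures.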

[8] = NCI Yeast Anticancer Drug Screen. Data for the sgs1 mgt1 strain (AID 161);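 also: 0% = growth of cultures given vehicle only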; settings: S. cerevisiae sgs1 mgt1 strain, hits give high values
How it was run: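 Percent growth inhibition was derived by comparing compound-exposed mutant yeast with vehicle-exposed cultures. The strain carries alterations in DNA damage repair.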

[9] = NCI Yeast Anticancer Drug Screen. Data for the CLN2oe strain (AID 163);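 also: 0% = growth of vehicle-only control cultures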; settings: S. cerevisiae CLN2oe strain, hits give high values
How it was run: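 Whole-cell yeast growth assay. A strain engineered for altered cell-cycle control received compound, and inhibition relative to vehicle-treated cultures was recorded.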

[10] = NCI Yeast Anticancer Drug Screen. Data for the cln2 rad14 strain (AID 165);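 also: 0% = growth equal to vehicle treated cultures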; settings: S. cerevisiae cln2 rad14 strain, hits give high values
How it was run: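 Yeast strain cln2 rad14, bearing defects in cell cycle control and DNA repair, serves as the test system; values reflect growth inhibition compared with vehicle.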

[11] = NCI Yeast Anticancer Drug Screen. Data for the bub3 strain (AID 167); settings: S. cerevisiae bub3 mutant strain, hits give high values
How it was run: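 Growth of a checkpoint-deficient yeast mutant is measured after compound exposure. Values represent inhibition relative to vehicle.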

[12] = NCI Yeast Anticancer Drug Screen. Data for the wt2 strain (AID 169);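 also: 0% = growth of vehicle-treated yeast cultures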; settings: S. cerevisiae wt2 strain growth inhibition, hits give high values
How it was run: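 Treated yeast vs. vehicle-treated yeast: growth inhibition determined.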

[13] = NCI Yeast Anticancer Drug Screen. Data for the mlh1 strain (AID 171);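 also: 0% = growth of vehicle-treated control cultures of the same strain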; settings: S. cerevisiae mlh1 strain growth inhibition, hits give high values
How it was run: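 A yeast strain with a defined genetic lesion serves as the test organism. Cultures receive compound or vehicle, and growth is measured.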

[14] = NCI Yeast Anticancer Drug Screen. Data for the sgs1 strain (AID 173);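 also: 0% = growth of vehicle-only control cultures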; settings: S. cerevisiae sgs1 mutant, hits give high values
How it was run: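 A genetically defined yeast mutant is incubated with the test compound, and its growth is compared to that of the same strain given vehicle.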

[15] = NCI Yeast Anticancer Drug Screen. Data for the mlh1 rad18 strain (AID 175); settings: S. cerevisiae mlh1 rad18 strain growth inhibition, hits give high values
How it was run: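 Steps: expose repair-defective yeast to compound; measure growth; express inhibition against vehicle-treated controls.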

[16] = NCI Yeast Anticancer Drug Screen. Data for the rad18 strain (AID 177); settings: S. cerevisiae rad18 mutant growth inhibition, hits give high values
How it was run: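 Measured value is growth inhibition of a yeast strain bearing a DNA repair alteration, referenced to vehicle-treated cells.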

[17] = at 5.0 µM (retest, dose inferred, filed as 0.5)
[18] = at 50.0 µM (retest, dose inferred, filed as 5.0)

Measured: growth inhibition

NC(=S)N/N=C1\c2ccccc2CCC1CCC1(O)CCc2ccccc2C1=O (stereo not drawn)
inactive: [1]; at 1.2 µM 43% | [1]; at 3.7 µM 47% | [1]; at 11.0 µM 55% | [2]; at 1.2 µM 21% | [2]; at 3.7 µM 24% | [2]; at 11.0 µM 19% | [2]; at 33.0 µM 44% | [3]; at 1.2 µM 36% | [3]; at 3.7 µM 23% | [3]; at 11.0 µM 17% | [3]; at 33.0 µM 23% | [3]; at 100.0 µM 10% | [4]; at 1.2 µM 21% | [4]; at 3.7 µM 18% | [4]; at 11.0 µM 48% | [5]; at 1.2 µM 35% | [5]; at 3.7 µM 19% | [5]; [17] 2% | [5]; at 11.0 µM 49% | [5]; [18] 52% | [6]; at 1.2 µM 5% | [6]; at 3.7 µM 13% | [6]; [17] -1% | [6]; at 11.0 µM 16% | [6]; at 33.0 µM 50% | [6]; [18] 55% | [7]; at 1.2 µM 2% | [7]; at 3.7 µM 7% | [7]; at 11.0 µM 47% | [8]; [17] 10% | [9]; at 1.2 µM 38% | [9]; at 3.7 µM 36% | [9]; at 11.0 µM 42% | [9]; at 33.0 µM 64% | [10]; [17] 18% | [11]; at 1.2 µM 20% | [11]; at 3.7 µM 13% | [11]; [17] 17% | [11]; at 11.0 µM 34% | [11]; at 50.0 µM 46.1% | [12]; at 1.2 µM -8% | [12]; at 3.7 µM -7% | [12]; at 11.0 µM 13% | [12]; at 33.0 µM 62% | [13]; at 1.2 µM 14% | [13]; at 3.7 µM 14% | [13]; at 11.0 µM 46% | [14]; at 1.2 µM 34% | [14]; at 3.7 µM 34% | [14]; at 11.0 µM 63% | [15]; [17] 0% | [16]; at 1.2 µM 52% | [16]; at 3.7 µM 50% | [16]; at 11.0 µM 63%
active: [1]; at 33.0 µM 86% | [1]; at 100.0 µM 85% | [2]; at 100.0 µM 80% | [4]; at 33.0 µM 82% | [4]; at 100.0 µM 84% | [5]; at 33.0 µM 84% | [5]; at 50.0 µM 86.8% | [5]; at 100.0 µM 78% | [6]; at 50.0 µM 88.2% | [6]; at 100.0 µM 81% | [7]; at 33.0 µM 82% | [7]; at 100.0 µM 86% | [8]; [18] 88% | [8]; at 50.0 µM 92.5% | [9]; at 100.0 µM 82% | [10]; [18] 81% | [10]; at 50.0 µM 89.7% | [11]; at 33.0 µM 84% | [11]; [18] 83% | [11]; at 100.0 µM 85% | [12]; at 100.0 µM 83% | [13]; at 33.0 µM 79% | [13]; at 100.0 µM 81% | [14]; at 33.0 µM 82% | [14]; at 100.0 µM 84% | [15]; [18] 83% | [15]; at 50.0 µM 93.3% | [16]; at 33.0 µM 86% | [16]; at 100.0 µM 81%

CCOC(=O)C(Cc1c2ccccc2cc2ccccc12)(NC(C)=O)C(=O)OCC
active: [5]; at 50.0 µM 90.2% | [6]; at 50.0 µM 75.5% | [8]; at 50.0 µM 86% | [11]; at 50.0 µM 88.8%
inactive: [1]; at 1.2 µM -2% | [1]; at 3.7 µM -2% | [1]; at 11.0 µM -4% | [1]; at 33.0 µM -6% | [1]; at 100.0 µM 0% | [2]; at 1.2 µM -1% | [2]; at 3.7 µM 0% | [2]; at 11.0 µM -2% | [2]; at 33.0 µM -3% | [2]; at 100.0 µM -2% | [3]; at 1.2 µM 0% | [3]; at 3.7 µM 0% | [3]; at 11.0 µM 6% | [3]; at 33.0 µM 12% | [3]; at 100.0 µM 10% | [4]; at 1.2 µM -3% | [4]; at 3.7 µM -2% | [4]; at 11.0 µM -3% | [4]; at 33.0 µM -18% | [4]; at 100.0 µM -4% | [5]; at 1.2 µM -6% | [5]; at 3.7 µM -16% | [5]; [17] -8% | [5]; at 11.0 µM -22% | [5]; at 33.0 µM -4% | [5]; [18] 11% | [5]; at 100.0 µM -2% | [6]; at 1.2 µM 0% | [6]; at 3.7 µM 0% | [6]; [17] -6% | [6]; at 11.0 µM -1% | [6]; at 33.0 µM 1% | [6]; [18] 27% | [6]; at 100.0 µM -1% | [7]; at 1.2 µM -3% | [7]; at 3.7 µM -5% | [7]; at 11.0 µM -3% | [7]; at 33.0 µM -5% | [7]; at 100.0 µM -1% | [8]; [17] -7% | [8]; [18] 19% | [9]; at 1.2 µM -3% | [9]; at 3.7 µM -2% | [9]; at 11.0 µM -6% | [9]; at 33.0 µM 0% | [9]; at 100.0 µM -2% | [10]; [17] 5% | [10]; [18] 41% | [10]; at 50.0 µM 61.3% | [11]; at 1.2 µM -2% | [11]; at 3.7 µM 1% | [11]; [17] 8% | [11]; at 11.0 µM -1% | [11]; at 33.0 µM 0% | [11]; [18] 67% | [11]; at 100.0 µM 2%
